Source: PubChem BioAssay (National Center for Advancing Translational Sciences (NCATS))
HttQ103 aggreg: qHTS Multiplex Assay to Identify Dual Action Probes in a Cell Model of Huntington: Aggregate Formation (GFP). AID 1688, 2009. Potency, µM (highest dose often 46.1 µM), actives largely listed as inhibitors. actives 1.1% (n = 220,000). PC12 HttQ103-GFP aggregates, Acumen cytometry, 40 h; note: nearly all actives have a fitted effect of over 60% in size
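Multiplexed with ATP-based cell death, this channel scores GFP aggregates in PC12 cells expressing inducible HTTex1-Q103-GFP. Induction used 100 nM tebufenozide; compounds were tested in concentration series.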
PNC assembly inh: High Content Assay for Compounds that inhibit the Assembly of the Perinucleolar Compartment; PC3M PTB-GFP, PNC prevalence imaging, 16 h; hits give low values; activity change (PNC), negative = inhibition, % at 10 µM; actives 3.1% (n = 140,000); AID 2417, 2010;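 active = readout at or below -70, meaning at least 70% loss of cells showing the perinucleolar compartment, a nuclear body marking cancer cells; inconclusive = readout between -30 and a set limit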
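Compounds are pinned in duplicate onto adhered PC3M cells stably expressing GFP-tagged PTB and incubated 16 h at 37 C. Cells are then fixed, nuclei stained with Hoechst, and PNC-positive cells counted.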
ALDH1A1 inh: qHTS Assay for Inhibitors of Aldehyde Dehydrogenase 1 (ALDH1A1); actives 7.3% (n = 220,000); Purified ALDH1A1, NADH fluorescence, propionaldehyde substrate; AID 1030, 2008; Aldehyde dehydrogenase 1A1 (Homo sapiens), P00352; Potency, µM (series often up to 75.3 µM), hits mostly inhibitors; active = well fitted inhibition curve with a large enough effect, not every such curve was filed as active; inconclusive = small, poorly fitted or top-dose-only effect, or another doubt; inactive = no such curve, though single readings can be large or run the other way
CBFb-RUNX1 inh: qHTS Assay for Compounds Blocking the Interaction Between CBF-beta and RUNX1 for the Treatment of Acute Myeloid Leukemia | AlphaScreen CBFb-His/RUNX1-biotin binding, biochemical | Potency, µM (highest dose often 59.8 µM), usual class: inhibitors | 230,000 tested, under 10 active | AID 1477, 2009
Target sequence (Q01196 whole entry, looked up): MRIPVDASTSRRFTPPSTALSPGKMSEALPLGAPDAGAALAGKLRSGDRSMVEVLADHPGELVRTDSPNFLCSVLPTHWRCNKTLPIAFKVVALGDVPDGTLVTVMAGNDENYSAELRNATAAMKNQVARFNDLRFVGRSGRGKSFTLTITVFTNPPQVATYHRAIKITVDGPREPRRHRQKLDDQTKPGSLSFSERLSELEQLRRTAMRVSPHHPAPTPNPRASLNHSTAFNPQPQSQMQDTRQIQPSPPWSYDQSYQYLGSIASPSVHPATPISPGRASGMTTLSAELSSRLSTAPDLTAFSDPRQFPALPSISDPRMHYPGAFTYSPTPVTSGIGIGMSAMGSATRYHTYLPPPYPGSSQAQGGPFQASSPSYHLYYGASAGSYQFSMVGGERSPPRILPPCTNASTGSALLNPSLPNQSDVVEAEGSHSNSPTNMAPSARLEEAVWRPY
Target sequence (Q13951 whole entry, looked up): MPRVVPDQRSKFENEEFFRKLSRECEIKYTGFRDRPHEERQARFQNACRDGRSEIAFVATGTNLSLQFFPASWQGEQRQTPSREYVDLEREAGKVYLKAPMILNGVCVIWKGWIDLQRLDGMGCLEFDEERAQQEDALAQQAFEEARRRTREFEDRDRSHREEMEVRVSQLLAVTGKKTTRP
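Compounds were screened at multiple concentrations against a preformed CBF-beta(His)/RUNX1(biotin) complex (30 nM of each) for 15 min at room temperature, followed by 90 min with nickel and streptavidin beads and AlphaScreen reading.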
HPGD block: qHTS Assay for Inhibitors of HPGD (15-Hydroxyprostaglandin Dehydrogenase); actives 4.3% (n = 150,000); 15-hydroxyprostaglandin dehydrogenase [NAD(+)] (Homo sapiens), P15428; purified HPGD, NADH fluorescence kinetic, PGE2 substrate; Potency, µM, most hits filed as inhibitors; active = well fitted inhibition curve with a large enough effect, not every such curve was filed as active; inconclusive = small, poorly fitted or top-dose-only effect, or another doubt; inactive = no such curve, though single readings can be large or run the other way
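20 nM HPGD preincubated 15 min at room temperature with compound in 50 mM Tris-HCl pH 8, 0.01% Tween 20. Started with 1 mM NAD+ and 30 uM prostaglandin E2; NADH fluorescence (360/450 nm) read 5 times over 30-s intervals, last minus first.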
HTT cytoprotect: qHTS Multiplex Assay to Identify Dual Action Probes in a Cell Model of Huntington: Cytoprotection (ATP); PC12 HTT-Q103 induced, cytoprotection, ATP luminescence, 40 h; AID 1471, 2008; Potency, µM (highest dose often 56.4 µM), usual class: activators; actives 0.14% (n = 230,000); note: nearly all actives have a fitted effect of over 45% in size
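Readout: ATPlite luminescence (ATP level). Model: stable PC12, inducible Htt exon1 Q103-GFP. Inducer: tebufenozide, 100 nM final. Compounds: dose series. No G418 in medium.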
A number is an active result; 0 = inactive; ? = inconclusive; - = not tested or not shown; [ ] = another dose, or the depositor's remark. Most compounds without a hit are left out; they make up all but 11% or so of the library. Unless noted, calls come from the whole dose curve; as a rule, active = well fitted curve in the direction sought with a large enough effect; inconclusive = small, poorly fitted or top-dose-only effect, or another doubt; inactive = no such curve, though single readings can be large; an effect the other way counts as inactive or inconclusive.

SMILES	HttQ103 aggreg	PNC assembly inh	ALDH1A1 inh	CBFb-RUNX1 inh	HPGD block	HTT cytoprotect
O=C(CSc1nc2ncccc2[nH]1)c1cccc([N+](=O)[O-])c1	0	-112.6	8.91µM	0	?	0[10 µM]
Cc1ccccc1N=Cc1cc2c(cc1O)OC(N)=C(C#N)C2c1ccccc1 (stereo not drawn)	?	0	?	0	?	0[1.9 µM]
O=C(CCc1nc2ccccc2[nH]1)NCc1ccc2c(c1)OCO2	0	0	0	0[2.36 µM]	0	0
CCCCN1C(=O)/C(=C/C=C2\Oc3ccccc3N2CC)SC1=S	?	-	?	0	-	0[10 µM]
CC(C)CCN1C(=O)c2ccc(C(=O)NCc3ccco3)cc2C1=O	0	?	11µM	0	0	0
O=C(O)c1cc2c([nH]c1=O)CCCC2	0	0	?	0	?	0
COCCn1c(=O)c(CCc2ccccc2)nc2cnc(Oc3cccc(Cl)c3)nc21	-	-	14µM	-	0	0
C1CCCNCC1	-	-	22.4µM	0	0	0
C=C[C@](C)(O)CCC1C(=C)CC(OC(C)=O)C2C(C)(C)CCCC12C (stereo partly drawn)	-	-	0	-	0	-
COc1ccc2cc3cc(C(=O)NCCCN4CCOCC4)oc3nc2c1	0	0	?	0	?	0
Cc1nc2cnc(Oc3cccc(Cl)c3)nc2n(Cc2ccc(F)cc2)c1=O	-	-	?	-	-	0
COc1ccc(/C=N/Nc2nc(=O)[nH]nc2C)cc1[N+](=O)[O-]	0	0	?	0	0	0[10 µM]
Oc1ccc(-c2nc(=S)[nH][nH]2)cc1	0	0	?	0	?	0[1.9 µM]
COc1ccc(OC)c(C(=O)CSc2nc3cccnc3n2C)c1	0	0	22µM	0	0	0[10 µM]
CCCCn1c(=O)c(C(=O)c2ccccc2)nc2ccccc21	0	?	22µM	0	0	0
COCCCNC(=O)c1ccc(N(C)S(=O)(=O)c2ccc(OC)cc2)cc1	0	?	0	0	1.12µM	0[10 µM]
CSc1nn2c(C(F)(F)F)cc(C(F)(F)F)nc2c1C(N)=O	0[9.22 µM]	-	0	0	-	0[10 µM]
O=C(NCC1CCCO1)C(c1ccncc1)N(Cc1ccc(F)cc1)C(=O)CN1C(=O)c2ccccc2S1(=O)=O (stereo not drawn)	0	0	12.6µM	0	0	0[10 µM]
O=C(CC12CC3CC(CC(C3)C1)C2)NC(=S)N1CCCCC1	0	0	20µM	0	?	0[10 µM]
O=C(Cc1cccc2ccccc12)Nc1ccc(-c2cc3ccccc3oc2=O)cc1	0	-82.9	?	0	?	0[10 µM]
CC1CCN(S(=O)(=O)c2ccc3c(c2)C(=NO)c2cc(S(=O)(=O)N4CCC(C)CC4)ccc2-3)CC1	3.16µM	0	0	0	?	0
COc1ccc(-c2ccc(SCC(=O)c3ccc(F)cc3)nn2)cc1OC	0	-	16µM	0	-	0
CC(C)(SCc1ccccc1)[C@H](N)C(=O)O	-	-	0[13.5 µM]	-	0	0[10 µM]
O=C(NCC1CCCO1)c1cc(-c2ccccc2)on1 (stereo not drawn)	0	?	0	0	?	0[0.074 µM]
Cn1cnnc1SC1CCCCC1NS(=O)(=O)c1ccc(Cl)cc1 (stereo not drawn)	0	0	12.6µM	0	0	0[10 µM]
SMILES	HttQ103 aggreg	PNC assembly inh	ALDH1A1 inh	CBFb-RUNX1 inh	HPGD block	HTT cytoprotect
CCCNc1nc(C)nc2c1cnn2CCc1ccccc1	0	0	17.8µM	0	0	0
O=C(Nc1ccc(OC(F)F)c(Cl)c1)C(c1ccccc1)c1ccccc1	?	?	14.1µM	0	0	0[10 µM]
O=C(Cc1ccccc1)NCCc1cccc(Cl)c1	0	0	?	0	10µM	0
Cc1ccn2c(c1)nc(=S)n2C(=O)c1ccccc1	?	0	?	0	25.1µM	-
COc1ccccc1C(c1nnnn1C(C)(C)C)N1CCN(C(=O)c2ccco2)CC1 (stereo not drawn)	0	0	25µM	0	0	0
COc1ccc(CCN2C(=O)C3C4C=CC(C3C2=O)C2C(=O)N(CCc3ccc(OC)c(OC)c3)C(=O)C42)cc1OC (stereo not drawn)	10µM	0	0	0	0	0[10 µM]
CC(C)=CCC/C(C)=C/CO/N=C1/C[C@@H](O)[C@@H](O)[C@@H]2[C@@H]3C(=O)N(C4CCCCC4)C(=O)[C@H]3CC[C@@H]12	-	-	0[13.5 µM]	0[13.1 µM]	-	0[10 µM]
CCOC(=O)NN1C(=O)c2ccccc2NC1c1ccc(N(C)C)cc1 (stereo not drawn)	0	0	18µM	0	0	0[10 µM]
COC(=O)c1cc(=O)n(CCc2ccccc2)c(=Nc2ccc(F)cc2)s1	0	-83	0	0	0	0[10 µM]
CC(C)N(C(=S)NCc1ccccc1)c1ccccc1	0	-	?	0	-	0[10 µM]
CCOC(=O)c1ccc(CC(=O)c2ccc(O)cc2O)o1	0	?	?	0	0	0
Cc1ccccc1NC(=O)CSc1nc2cc3c(cc2cc1C)CCC3	0	0	0	0	0	0
Cc1c(NS(=O)(=O)c2ccc3c(c2)OCCO3)cccc1-c1nc2cccnc2s1	8.91µM	?	15.8µM	0	0	0[10 µM]
CCn1cc(C(=O)O)c(=O)c2cnc(N3CCN(C(=S)NC(=O)c4ccccc4Cl)CC3)nc21	0[9.22 µM]	-	0	0	-	0[10 µM]
O=C(NC1CCCCC1)c1ccc(N2CCCC2=O)cc1	0	0	0	0	8.91µM	0
NCCCc1c(-c2ccccc2)nc(N)[nH]c1=O	-	-	0[13.5 µM]	-	0	0[10 µM]
Cc1cccc(CSc2nc3c(c(=O)[nH]2)CCC3)c1	0	-	0	0	-	0
COc1ccc(-c2nnc(SCc3cccc(C)c3)n2N)cc1	0	0	0	0	0	0
O=C1c2ccccc2C(=O)N1CCC(c1ccc(F)cc1)c1ccco1 (stereo not drawn)	0	0	10µM	0	0	0[10 µM]
COCCNC(=O)c1ccc2c(=O)n(CCCN3CCCC3=O)c(=S)[nH]c2c1	0	-	?	0	-	0
CC1(NC(=O)COc2ccccc2-c2ccccc2)CCS(=O)(=O)C1 (stereo not drawn)	0	-96	0	0	0	0
O=[N+]([O-])c1ccc(/C=N/N=C/c2ccc([N+](=O)[O-])o2)o1	0[9.22 µM]	-	?	0	-	0
COC(=O)[C@@H]1CC2=CC(=O)CC[C@]2(C)[C@@]23O[C@@H]2C[C@@]2(C)[C@H](CC[C@@]24CCC(=O)O4)[C@@H]13	-	-	0	0	0	?
